Among the data in PubChem BioAssay (NCI) are growth values, retold here.

Structures are written as SMILES. The panel holds about 83,000 compounds, 20% with a hit somewhere; the sample as a whole holds those more often.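 Activity criterion: percent growth below 10, measured after cells in 96-well plates were exposed to a single compound concentration for 48 hours.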 Values without a mark were called inactive. Active and inactive are the calls of the source.

Test systems include NCI-H23 lung; NCI-H226 lung; NCI-H322M lung; HOP-62 NSCLC; NCI-H460 lung; HOP-92 NSCLC; NCI-H522 lung; A549/ATCC NSCLC; 786-0 renal; COLO 205 colon; DU-145 prostate; K-562 leukemia; MALME-3M melanoma; MDA-MB-231 breast; SF-268 CNS; SF-295 CNS; SF-539 CNS; UACC-257 melanoma; RXF 393 renal.
What all share (test): NCI-60 one-dose screen, 48 h (100 = growth as untreated, 0 = no growth, -100 = all killed)
Holding throughout (settings): 10 µM unless noted

Take `C=C1C(=O)O[C@H]2[C@H]1CC/C(COC(=O)/C=C\C(=O)NCc1ccc(Cn3c(=O)sn(CCCI)c3=O)cc1)=C\CC[C@@]1(C)O[C@@H]21`: the growth was -72.1% (active) in the experiment on NCI-H23 lung; -77% (active) in the experiment on NCI-H226 lung; 17.3% with NCI-H322M lung; -36% (active) in the experiment on HOP-62 NSCLC; -79.1% (active) with NCI-H460 lung; -68.6% (active) in the experiment on HOP-92 NSCLC. Further, the growth in the experiment with NCI-H522 lung was -56.1% (active); with A549/ATCC NSCLC, -0.92% (active); with 786-0 renal, -76.9% (active); in the experiment on COLO 205 colon it was -52.7% (active); in the experiment on DU-145 prostate, -90.4% (active); with K-562 leukemia it was -10.1% (active). Moreover, the growth with MALME-3M melanoma is -94.2% (active); with MDA-MB-231 breast, -83.3% (active); in the experiment with SF-268 CNS, -81.7% (active); in the experiment with SF-295 CNS it was 58%; in the experiment with SF-539 CNS, -98.7% (active); in the experiment with UACC-257 melanoma, -53.7% (active).

With `C=C1C(=O)O[C@H]2[C@H]1CC/C(COC(=O)/C=C\C(=O)NCc1ccc(Cn3c(=O)sn(-c4ccc(C#N)cc4)c3=O)cc1)=C\CC[C@@]1(C)O[C@@H]21`, the growth in the experiment with NCI-H23 lung was -80.4% (active); in the experiment on NCI-H226 lung it was -69.5% (active); in the experiment on NCI-H322M lung it was -46.6% (active); in the experiment with HOP-62 NSCLC, -37.3% (active); in the experiment on NCI-H460 lung, -68.7% (active); in the experiment on HOP-92 NSCLC it was -65.8% (active). Moreover, the growth was -47.5% (active) in the experiment on NCI-H522 lung; -21.4% (active) with A549/ATCC NSCLC; -75.8% (active) with 786-0 renal; -55.4% (active) in the experiment on COLO 205 colon; -94.4% (active) with DU-145 prostate; -8.61% (active) with K-562 leukemia. Besides, the growth with MALME-3M melanoma is -95% (active); in the experiment with MDA-MB-231 breast, -86% (active); with SF-268 CNS, -75.2% (active); in the experiment on SF-295 CNS it was 56.4%; with SF-539 CNS, -99.3% (active); in the experiment with UACC-257 melanoma it was -68.2% (active).

Take `O[C@H]1CO[C@H]2[C@@H]1OC[C@@H]2Oc1ccc(Nc2ccnc(Nc3ccc(O[C@H]4CO[C@H]5[C@@H]4OC[C@@H]5O)c(Cl)c3)n2)cc1Cl`: the growth is -1.73% (active) with NCI-H23 lung; 4.09% (active) with NCI-H226 lung; -4.12% (active) in the experiment with NCI-H322M lung; -28.9% (active) with HOP-62 NSCLC; 1.27% (active) in the experiment on NCI-H460 lung; -20% (active) in the experiment with HOP-92 NSCLC. Moreover, the growth in the experiment on NCI-H522 lung was -4.53% (active); with A549/ATCC NSCLC, 21.7%; in the experiment with 786-0 renal, 24.7%; in the experiment on COLO 205 colon, 12%; in the experiment on DU-145 prostate it was 7.26% (active); in the experiment with K-562 leukemia, 5.05% (active). In addition, the growth in the experiment on MALME-3M melanoma was 13.2%; in the experiment with MDA-MB-231 breast, 21.8%; in the experiment with SF-268 CNS it was 16.4%; in the experiment on SF-295 CNS, 7.74% (active); with SF-539 CNS, 8.89% (active); in the experiment on UACC-257 melanoma, 31.8%.

Turning to `COc1cccc(/C=C2\COc3ccc(O)cc3C2=O)c1OC`, the growth in the experiment on NCI-H23 lung was 86.6%; in the experiment with NCI-H226 lung it was 95.2%; with NCI-H322M lung it was 90.5%; in the experiment with HOP-62 NSCLC, 88.4%; in the experiment on NCI-H460 lung, 67.8%; in the experiment on HOP-92 NSCLC it was 86.8%. The growth in the experiment on NCI-H522 lung is 28.7%; in the experiment on A549/ATCC NSCLC, 105%; with 786-0 renal, 86.1%; with COLO 205 colon it was 92.1%; in the experiment with DU-145 prostate, 45.1%; with K-562 leukemia it was 5.8% (active). The growth in the experiment on MALME-3M melanoma is 73.9%; with MDA-MB-231 breast, 85.1%; in the experiment with SF-268 CNS it was 85%; in the experiment with SF-295 CNS, 95.7%; in the experiment on SF-539 CNS it was 72.2%; in the experiment on UACC-257 melanoma it was 83.3%.

With `Cn1cc(-c2ccc3nc(-c4ccc(CC(=O)Nc5cc(C(C)(C)C)no5)cc4)cnc3c2)cn1`, the growth with NCI-H23 lung is 41.8% [30 µM]; in the experiment with NCI-H226 lung it was 30.8% [30 µM]; in the experiment on NCI-H322M lung, 26.7% [30 µM]; with HOP-62 NSCLC it was 61.3% [30 µM]; in the experiment with NCI-H460 lung, 21.1% [30 µM]; in the experiment with HOP-92 NSCLC, -3.39% [30 µM] (active). Besides, the growth was 26.6% [30 µM] with NCI-H522 lung; 33.9% [30 µM] with A549/ATCC NSCLC; 35.7% [30 µM] in the experiment on 786-0 renal; 61.6% [30 µM] in the experiment with COLO 205 colon; 22.6% [30 µM] with DU-145 prostate; 4.38% [30 µM] (active) in the experiment on K-562 leukemia. The growth in the experiment with MALME-3M melanoma was 0.481% [30 µM] (active); with MDA-MB-231 breast, -5.94% [30 µM] (active); in the experiment on SF-268 CNS, 27.4% [30 µM]; in the experiment on SF-295 CNS, 23.2% [30 µM]; in the experiment on SF-539 CNS, 16.3% [30 µM]; with UACC-257 melanoma, 41.9% [30 µM].

As to `COc1ccc(/C=C2\COc3ccc(O)cc3C2=O)cc1OC`, the growth in the experiment on NCI-H23 lung is 105%; in the experiment with NCI-H226 lung it was 97%; with NCI-H322M lung, 90.4%; in the experiment with HOP-62 NSCLC it was 76%; in the experiment with NCI-H460 lung, 67.6%; in the experiment on HOP-92 NSCLC, 59.1%. The growth in the experiment on NCI-H522 lung was 35.2%; in the experiment on A549/ATCC NSCLC, 91.2%; with 786-0 renal, 88.2%; in the experiment with COLO 205 colon it was 93.9%; with DU-145 prostate, 65.7%; in the experiment on K-562 leukemia it was 8.84% (active). Further, the growth in the experiment with MALME-3M melanoma was 92.6%; in the experiment on MDA-MB-231 breast, 87.5%; with SF-268 CNS, 93.1%; in the experiment on SF-295 CNS, 103%; in the experiment with SF-539 CNS, 83.2%; in the experiment on UACC-257 melanoma, 80.2%.

As for `O=c1[nH]nc(-c2ccc(Cl)cc2)cc1Cc1ccccc1`, the growth was 92.3% with NCI-H23 lung; 79.9% in the experiment on NCI-H226 lung; 155% with NCI-H322M lung; 90.5% in the experiment on HOP-62 NSCLC; 104% in the experiment on NCI-H460 lung; 86.2% in the experiment on HOP-92 NSCLC. For the same compound, the growth is 35% in the experiment on NCI-H522 lung; 42.1% in the experiment on A549/ATCC NSCLC; 96.9% with 786-0 renal; 116% with COLO 205 colon; 104% in the experiment with DU-145 prostate; 79% with K-562 leukemia. Further, the growth in the experiment with MDA-MB-231 breast was 79.5%; with RXF 393 renal, 3.35% (active); in the experiment on SF-268 CNS it was 99.4%; in the experiment on SF-295 CNS it was 89.6%; in the experiment with SF-539 CNS it was 65.2%; in the experiment on UACC-257 melanoma, 84.3%.

Turning to `COc1ccc(N(C)c2nc(Cl)nc3cnn(C)c23)cc1`, the growth was 34.4% in the experiment with NCI-H23 lung; 1% (active) in the experiment with NCI-H226 lung; 34.1% with NCI-H322M lung; 21.9% in the experiment on HOP-62 NSCLC; 7.51% (active) in the experiment with NCI-H460 lung; 28.6% in the experiment with HOP-92 NSCLC. Further, the growth with NCI-H522 lung is -27.6% (active); in the experiment with A549/ATCC NSCLC it was 10.8%; in the experiment with 786-0 renal, 8.74% (active); in the experiment on COLO 205 colon, -68.3% (active); in the experiment on DU-145 prostate, 7.13% (active); in the experiment on MALME-3M melanoma, 75.3%. For the same compound, the growth is 19.2% in the experiment with MDA-MB-231 breast; 44.8% in the experiment on RXF 393 renal; 29.1% in the experiment on SF-268 CNS; 17.9% in the experiment with SF-295 CNS; -9.34% (active) in the experiment on SF-539 CNS; 38.1% with UACC-257 melanoma.
